Source: paper PMC13494018
A number with no mark means an inactive call. How the calls were made is not given here.

These binders were tested against CD276, Q5ZPR3.
Chain of CD276, Q5ZPR3 (Q5ZPR3 whole entry): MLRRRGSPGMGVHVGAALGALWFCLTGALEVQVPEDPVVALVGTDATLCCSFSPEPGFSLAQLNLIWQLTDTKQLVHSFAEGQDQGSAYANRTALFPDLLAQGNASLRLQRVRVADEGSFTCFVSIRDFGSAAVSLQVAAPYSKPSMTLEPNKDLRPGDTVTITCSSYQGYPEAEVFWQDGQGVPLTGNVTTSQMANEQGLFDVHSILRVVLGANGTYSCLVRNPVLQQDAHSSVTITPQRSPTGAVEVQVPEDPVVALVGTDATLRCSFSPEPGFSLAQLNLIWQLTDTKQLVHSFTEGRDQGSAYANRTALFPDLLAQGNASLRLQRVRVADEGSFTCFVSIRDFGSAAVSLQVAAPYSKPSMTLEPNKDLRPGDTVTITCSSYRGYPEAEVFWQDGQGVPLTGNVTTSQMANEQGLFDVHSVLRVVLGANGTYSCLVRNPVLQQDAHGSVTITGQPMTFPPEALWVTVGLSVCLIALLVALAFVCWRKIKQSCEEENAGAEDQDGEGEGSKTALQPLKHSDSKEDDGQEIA

Binder | binding in a display sort
design_619_5728adc2-0aea-404f-92dd-a4575c53f550_605_dldesign_0_cycle1_af2pred (protein) GQVAVNAAKGVAKTAISYAERLAKVEGEEGKKFLEEVKKETTKLVEEAKKSTPEKAQQLLAELVDLMKEVAERAAAAEAAAAAAAA | not found
design_619_5728adc2-0aea-404f-92dd-a4575c53f550_302_dldesign_0_cycle1_af2pred (protein) EREEVLREAIELLEKTAEAAKALGTPAGEILAASARALARLLREQRDEISLEGAKGYLELAKQLAAGVEAA | not found
design_619_5728adc2-0aea-404f-92dd-a4575c53f550_1117_dldesign_0_cycle1_af2pred (protein) SAAAAAAAGALAVEEAKRFAEEQLAYGKAEDPGVGMQAIATYANRKAVEYASDPATASAIVSIGVEAMEELARWRREREA | not found
design_619_5728adc2-0aea-404f-92dd-a4575c53f550_740_dldesign_0_cycle1_af2pred (protein) GAAEEARRLVEEVEAALKEAEAAAAADAAEGLRAAGELAVLAAEAAARALRLGDEEAFRRISAAIARATALAQQLAA | not found
design_619_5728adc2-0aea-404f-92dd-a4575c53f550_521_dldesign_0_cycle1_af2pred (protein) GEEEELKKKQQEVAERAKEAAELAKEAAKLSGQTEVANAVEAAAKQAAAAAEADPSAVESQLKFVEQLLEIALAALAAAKAAAAAA | not found
design_619_5728adc2-0aea-404f-92dd-a4575c53f550_447_dldesign_0_cycle1_af2pred (protein) EELVKKAKEETTKLLEKAKEEAPGLGTLALNSFNNGFKEGVKEAYERLKKLYEWVTANATTPEQKKVAELIKKAYEVAKKAAEA | not found
design_619_5728adc2-0aea-404f-92dd-a4575c53f550_437_dldesign_0_cycle1_af2pred (protein) AAAEEAALAKAKKEAAEAAVKAVEYAARAGDPALAAKATRLLHEAQLTTDLEEAKKYLEEIKKLLKEAKERAE | not found
design_619_5728adc2-0aea-404f-92dd-a4575c53f550_252_dldesign_0_cycle1_af2pred (protein) AAKEIAKQAQEAGKAAIAAAEALGKAKDPEEAKQMQEIAKALQQNAQAAAKAGDAKVAQAALNALRGLLRNAEAALAAAK | not found
design_619_5728adc2-0aea-404f-92dd-a4575c53f550_927_dldesign_0_cycle1_af2pred (protein) AAALDSARGEAAVTAAKLYGLAYKLDPELGAQAAAALAAILRDKATAVEGAKAAAAVAEKLKEKDPENAGELEKKLKELAEKLKAA | not found
design_619_5728adc2-0aea-404f-92dd-a4575c53f550_1042_dldesign_0_cycle1_af2pred (protein) DAKEHAERALELAKEAAESGSVALASRAMQELALAINADPALGAEAAKEAAKIFAKNPELAGFGEAAVAIAA | not found
design_619_5728adc2-0aea-404f-92dd-a4575c53f550_440_dldesign_0_cycle1_af2pred (protein) VTPEASKIAANSALALAKNILENVGVMSPEEAAGAVQVVVDLVKNSLPSEKEKHVEIAEVLKEAAKKNPANAAVLEAGAKAIEEIL | not found
design_619_5728adc2-0aea-404f-92dd-a4575c53f550_396_dldesign_0_cycle1_af2pred (protein) DEAKKQAEKHYKLAKEHLEKAIASKDEKEAKAHVSRARLNALAAASLDPSVAPEMLAMLKATAEALKDHPEAKAEAEEAAKLVAQLA | not found
design_619_5728adc2-0aea-404f-92dd-a4575c53f550_766_dldesign_0_cycle1_af2pred (protein) MLGAEWARQQARRTAERAAELLAADPAAGAAAFARARTIVELAKGIDPEVGKAAQAEVEAIEAQAKAAAAAA | binds (active)
design_619_5728adc2-0aea-404f-92dd-a4575c53f550_548_dldesign_0_cycle1_af2pred (protein) AALRHRTMAALFGRAVTLTGEAGRQAALNAAQMAAVLDPAAGAEFAAAIAEAAKATGDAGVHAVAAEFAAKEAAAAAAAAA | not found
design_619_5728adc2-0aea-404f-92dd-a4575c53f550_253_dldesign_0_cycle1_af2pred (protein) AAAAAEAAVAAAMAQINALVAEANRLLIEAQKTGNVELAKKAYELAEKAAAVGKATPALAKMAEALSKVVKEMAKATIKQAEAQA | not found
design_619_5728adc2-0aea-404f-92dd-a4575c53f550_930_dldesign_0_cycle1_af2pred (protein) GEVKEQAEKELKKLEEAAKKTEEEAKKAAKAGATVAAAQIKATVKAALKNAKELFEKDPEQGLQAAKAALQVAETLLESAKGLIKAA | not found
design_619_5728adc2-0aea-404f-92dd-a4575c53f550_1087_dldesign_0_cycle1_af2pred (protein) GPEVAERVARSARGIAEVLRGLADSIRAAGGSPAAEERVRAAAEEAERLAREAEEAAGDAEVARRLAEEANRLLQEATAVAMADLQAV | not found
design_619_5728adc2-0aea-404f-92dd-a4575c53f550_649_dldesign_0_cycle1_af2pred (protein) GEELAKEVEKKAKEVLEKVKEKAKEIAAKGTPEQAREAKGLVARARAYAIAAVGAARTIPELAKRYLELAKKEAERL | not found
design_619_5728adc2-0aea-404f-92dd-a4575c53f550_577_dldesign_0_cycle1_af2pred (protein) AESIAREAVAQIAALAAAGVADPAAKGEQATAILQTAAAAQKAIRAAGGPESLLNAVQAAAGAAIAALVA | not found
